# High-throughput results from PubChem BioAssay.
# HSF-1 act – increases HSF-1 driven luciferase reporter signal; NIH3T3-HGL HSF-1 luciferase reporter, MG132, 8 h; 100% = twice DMSO control signal; activation, % at 9 µM; 300,000 compounds, 1.7% hits; AID 504408;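 active = mean replicate activation of at least 50% with a set share of replicates each reaching 50%; inconclusive = only one of those two conditions met; inactive = mean below 50% and too few replicates reaching it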;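 note: 0% = median of the neutral control wells and 100% = twice that signal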
# MITF TRPM1 HTS – increases MITF-driven TRPM1 promoter luciferase signal | 300,000 compounds, 0.75% hits | activation, % at 12.5 µM | SK-MEL-5 TRPM1-promoter luciferase, 24 h; % of positive control, neutral wells = 0;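 active = mean activation of at least 80% with every replicate also reaching 80%; inconclusive = mean reaches 80% but some replicate falls short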;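 note: 0% = neutral control wells and 100% = parthenolide positive control wells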
# Wnt bcat act – activates Wnt/beta-catenin signaling in a reporter cell assay; activator, plate reader; activation, % at 9.35 µM; 300,000 compounds, 1.2% hits; AID 743398; in the data active = activation above about 30%, passing the limit was not always enough; inconclusive = no clear call, values can overlap the other calls;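 note: 0% = neutral control wells and 100% = positive control wells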
# HSF1 inhib – HSF1 inhibition | activity change, negative = inhibition, % at 7.5 µM (by protocol) | 300,000 compounds, 0.77% hits | AID 2098 | NIH3T3-HGL HSE-luciferase, MG132-induced, luminescence 8 h; stronger effect = lower value;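 active = more than half of replicate wells show activity change below -50%, luminescence cut by over half; inconclusive = some wells, but at most half, below -50%; inactive = no replicate well below -50%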;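 note: luciferase reports HSF-1 transcriptional activity via heat shock element; 0% = median of DMSO wells and -100% = zero luminescence signal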
# esBAF inh – blocks esBAF chromatin remodeling in mouse ES cells. Bmi1-luciferase knock-in reporter, 24 h; 100% = twice the neutral-well signal. reporter increase, % at 12.5 µM. 350,000 compounds, 2% hits. AID 602393; in the data active = activation above about 40%; inconclusive = no clear call, values can overlap the other calls;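 note: 0% = median of the plate's neutral control wells and 100% = double that signal; a rise in the Bmi1 reporter signal indicates esBAF inhibition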
# Active calls of the source: *; ? = inconclusive; / = no result shown. Rows were chosen to be rich in hits. Some 3.8% of all compounds tested hit in one or more screens of this group.
SMILES,HSF-1 act,MITF TRPM1 HTS,Wnt bcat act,HSF1 inhib,esBAF inh
CN(C)S(=O)(=O)c1cccc(C(=O)N=C2N=C3C=CC(Cl)=CN3Cc3ccccc32)c1,60*,26,63*,26,/
COc1ccc(CN(C)C[C@@H]2OCCCC[C@H](C)Oc3ccc(NC(=O)Nc4c(C)noc4C)cc3C(=O)N([C@@H](C)CO)C[C@@H]2C)cc1,/,/,/,/,-5
Cc1c(NS(=O)(=O)c2cc(C(=O)NCCN(C)C)ccc2Cl)c(=O)n(-c2ccccc2)n1C,-80,3,-1,-74*,-4
C[C@H]1CN([C@@H](C)CO)C(=O)c2cc(NS(=O)(=O)c3ccccc3)ccc2O[C@@H]1CN(C)S(=O)(=O)c1ccc(Cl)cc1,/,/,/,/,0
c1ccc(-c2ccc(OCCCn3cncn3)cc2)cc1,/,43,35*,/,51*
Cc1nn(C)cc1NC(=O)C[C@H]1CC[C@@H]2[C@@H](COc3ccc(NC(=O)NC(C)C)cc3C(=O)N2C)O1,/,/,/,/,0
C[C@@H]1CCCCO[C@H](CN(C)S(=O)(=O)c2cn(C)cn2)[C@H](C)CN([C@@H](C)CO)C(=O)c2cc(NC(=O)NC3CCCCC3)ccc2O1,/,/,/,/,-7
N#Cc1cc(Oc2cccc3cccnc23)c(-n2nnc3ccccc32)cc1C#N,211*,-21,4,183,/
CO[C@H]1CN(C)C(=O)c2ccc(NC(=O)c3nc4ccccc4s3)cc2OC[C@H](C)NC[C@@H]1C,/,/,/,/,-5
O=c1oc2ccccc2cc1NCc1ccccc1O,40,96*,20,41,63*
O=C(CN1CCCCC1CO)c1ccc(OC(F)F)cc1 (stereo unspecified),2,0,-2,4,/
C[C@@H]1CCCCO[C@H](CN(C)C(=O)NC2CCCCC2)[C@@H](C)CN([C@H](C)CO)C(=O)c2cc(NC(=O)Nc3ccc4c(c3)OCO4)ccc2O1,/,/,/,/,-4
O=[N+]([O-])c1ccc2nc(-c3ccc(Cl)cc3)[nH]c2c1,80*,41,-6,32,/
Cc1ccc(C(=O)Nc2ccc(C(=O)N/N=C/c3c[nH]c4ccccc34)cc2)cc1,28,1,7,8,/
C[C@@H]1CN([C@@H](C)CO)C(=O)c2cccc(NC(=O)Nc3ccccc3)c2O[C@@H]1CN(C)C(=O)Nc1cccc2ccccc12,/,/,/,/,5
O=C(C[C@@H]1C[C@@H]2c3cc(NC(=O)CC4CC4)ccc3O[C@@H]2[C@H](CO)O1)NCc1cccnc1,/,/,/,/,-5
O=C(Cn1ncc(Cl)c(Cl)c1=O)N1CCOCC1,15,-97,7,24,/
O=C(NC1CCCCC1)c1cnn2c(C(F)(F)F)cc(-c3ccco3)nc12,70*,-2,/,19,-2
Clc1nssc1=Nc1ccc(Br)cc1,-19,-11,5,-18,/
c1ccc2nc(SCc3cn4ccccc4n3)cnc2c1,1,57,38*,0,/
c1ccc2c(c1)OCC(c1nnc3sc(-c4ccc5c(c4)OCO5)nn13)O2 (stereo unspecified),11,26,/,5,12
COc1cccc(-c2nnc(-c3ccc(C)o3)o2)c1,63*,8,23,28,-29
CCOC(=O)C1CCN(C(=O)CCS(=O)(=O)c2ccc3c(c2)CC(C)N3C(=O)CC)CC1 (stereo unspecified),-71,11,-1,-62*,/
CC(C)c1nnc(SCc2ccc(CSc3nnc(C(C)C)n3N)cc2)n1N,80*,-2,/,26,5
Cc1cccc(Oc2coc3cc(OC(=O)c4cncc(Br)c4)ccc3c2=O)c1,20,2,3,5,34*
SMILES,HSF-1 act,MITF TRPM1 HTS,Wnt bcat act,HSF1 inhib,esBAF inh
COc1ccc(NC(=O)N(C)C[C@H]2Oc3ccc(NC(=O)NC(C)C)cc3C(=O)N([C@@H](C)CO)C[C@H]2C)cc1,/,/,/,/,2
O=C(/C=C/c1ccccc1Cl)Nc1cccc(O)c1,45,54,54*,49,/
C/C(=N\NC(=O)C(=O)Nc1cccc(C(F)(F)F)c1)c1ccc(Cl)s1,/,/,/,/,5
CC(=O)C(C)Oc1ccc2c3c(c(=O)oc2c1C)CCCC3 (stereo unspecified),-10,-10,-9,0,58*
COc1cccc(-c2nc(-c3ccccn3)no2)c1OC,10,84*,60*,15,43*
COc1ccc(C2C(CC(=O)O)=C(Nc3ccccc3)C(=O)N2c2ccccc2)cc1 (stereo unspecified),64*,49,43*,31,54*
CCn1c(SCC(=O)c2ccccc2)nnc1-c1cnccn1,8,/,36*,13,50*
CCOc1ccc(C2C=C(c3ccccc3)Nc3nnnn32)cc1 (stereo unspecified),24,/,43*,5,51*
CN(C)CCCNc1oc(-c2ccc(Cl)cc2)nc1C#N,0,22,/,-2,12
CN1[C@@H]2Cn3c(ccc(-c4ccccc4)c3=O)[C@H]1[C@@H](C(=O)NC1CCCCC1)[C@@H]2CO,/,/,/,/,1
CN(C)CC(=O)Nc1ccc2c(c1)[C@@H]1C[C@@H](CC(=O)NCc3ccc4c(c3)OCO4)O[C@@H](CO)[C@@H]1O2,/,/,/,/,2
CO[C@H]1CN(C)C(=O)c2cc(NC(=O)Nc3ccc4c(c3)OCO4)ccc2OC[C@H](C)NC[C@H]1C,/,/,/,/,44*
CCN(c1ccccc1)S(=O)(=O)c1ccc2ccccc2c1,0,-5,0,-3,-6
O=Cc1cccc(OCc2cccc3ccccc23)c1,18,68,10,9,66*
CCc1cc(C(=O)Cc2ccc(F)cc2)c(O)cc1O,16,-3,2,-8,-3
Cn1cc(C(=O)N/N=C/C(Br)=C/c2ccccc2)ccc1=O,90*,-14,9,62,/
CCOc1ccc2nc(NC(=O)CSc3ccc(Cl)cc3)sc2c1,49,19,5,32,/
O=C(N/N=C/c1cc(Br)cc(Cl)c1O)c1ccc2c(c1)OCO2,-1,/,-3,3,/
C[C@@H]1CN([C@H](C)CO)C(=O)c2cccc(NS(=O)(=O)c3ccc(Cl)cc3)c2O[C@@H]1CN(C)S(=O)(=O)c1cccs1,/,/,/,/,0
CCCN(CCC)C(=O)CSc1nc2ccsc2c(=O)n1NC(=O)c1ccccc1,-63,/,/,-57*,29
Cc1ccc(COc2ccccc2C(=S)N2CCCC2)cc1,9,19,2,17,55*
CO[C@H]1CN(C)C(=O)c2cc(NC(=O)C3CC3)ccc2OC[C@H](C)N(C(=O)c2cccnc2)C[C@H]1C,/,/,/,/,-4
CCN(CC)S(=O)(=O)c1cc(C(=O)Nc2ccc(Cl)cn2)ccc1C,-9,105*,/,6,27
C[C@@H]1CN([C@@H](C)CO)S(=O)(=O)c2ccc(-c3ccncc3)cc2O[C@@H]1CN(C)C,/,/,/,/,3
CCc1ccccc1NCC(=O)Nc1ccc(Cl)c(C(F)(F)F)c1,58*,7,-6,26,-4
CCOc1ccc2nc(NC(=O)CSc3cn[nH]n3)sc2c1,55*,37,?,17,-32
Cc1ccc(-c2csc(NC(=O)c3ccc(S(=O)(=O)N4CCc5ccccc54)cc3)n2)cc1,-66,/,-8,-56*,10
COCCN(Cc1cc2ccc(C)c(C)c2nc1Cl)C(=O)N1CCOCC1,55*,0,-1,18,/
Cc1cc(C(=O)COC(=O)c2ccc(O)cc2)c(C)n1-c1ccccc1F,-70,10,-1,-63*,/
COCCCn1nnnc1SCC(=O)Nc1ccc2c(c1)OCCO2,25,14,-1,2,-2
